Assay results as given in PubChem BioAssay (Tox21).
“And” between values parts separate entries of the source, which are not always exact repeats. Equal entries are not always repeated. Inconclusive results are not listed. A call without a number means that no potency is given here. A structure can be active in one record and inactive in another. The source made the active and inactive calls. Calls come from the whole dose curve; as a rule, active = well fitted activation curve with a large enough effect in the repeat runs; inconclusive = weak or mixed curves; inactive = flat fitted curve, though single readings scatter.

Experiment: A CellTox Green Cytotoxicity Assay to monitor cytotoxicity in HepG2 cells - 16 hour (AID 1224876); note: nearly all actives have a fitted effect of over 45% in size
Conditions: CellTox Green fluorescence; series mostly up to 76.8 µM
Description: National Center for Advancing Translational Sciences [NCATS]
NIH Chemical Genomics Center [NCGC]
U.S. Environmental Protection Agency [EPA]
National Institutes of Environmental Health Sciences [NIEHS]
National Toxicology Program [NTP]
Cell-based models are critical for drug discovery. Determining the natural cytotoxic effects resulting from test compounds is an essential research activity. A CellTox Green Cytotoxicity Assay to monitor cytotoxicity in real time of continues cell culture during 40 hours of the compound treatment was used to screen Tox21 10K library compounds in HepG2 cells. CellTox Green Cytotoxicity Assay is a nonlytic, homogeneous, biofluorescent method to measure cytotoxicity in cell culture after experimental manipulation. The assay system uses a proprietary asymmetric cyanine dye that is excluded from viable cells but preferentially stains the dead cell's DNA. […] Viable cells produce no appreciable increases in fluorescence. Therefore, the fluorescence signal produced by the binding interaction with dead cell DNA is proportional to cytotoxicity.
The mixture of HepG2 cell suspension and reagents were dispensed at 600cells/6 ul/well in 1536-well tissue culture treated black solid bottom plates using a Multidrop dispenser. After the assay plates were incubated at a 37 C/5% CO2 incubator for 5 hours, 23 nL of compounds dissolved in DMSO, positive and negative controls was transferred to the assay plate by a pintool work station. The plates were incubated at 37 C for 40 hours. The fluorescence intensity were measured at 0h, 8h, 16h, 24h, 32h and 40h time points using ViewLux plate reader during compound treatment.
Potency is the fitted concentration of half-maximal effect.

Which Potency does the source give for `C/C=C/C(=O)O` here?
Its Potency is “inactive”.

Which Potency does the source give for `COC(=O)Nc1nc2ccc(S(=O)c3ccccc3)cc2[nH]1` (stereo not given) here?
The Potency was “inactive”.

Which Potency does the source give for `Oc1ccc(O)cc1` here?
Its Potency is “inactive”.

With `COC(=O)C1=C(C)NC(C)=C(C(=O)OCCN(C)Cc2ccccc2)C1c1cccc([N+](=O)[O-])c1` (stereo not given) as the compound, how does the Potency read?
The Potency was “inactive”.

Which Potency does the source give for `COC(=O)c1ccccc1` here?
Its Potency is “inactive”.

For `CC(C)OC(=O)C(C)(C)Oc1ccc(C(=O)c2ccc(Cl)cc2)cc1`, which Potency is on record?
Its Potency is “inactive”.

For `CNCCCC12CCC(c3ccccc31)c1ccccc12`, which Potency is on record?
Its Potency is 54.9 µM (active) and 26.8 µM (active).

With `C=C(C)C(=O)OCCOC(=O)C(=C)C` as the compound, how does the Potency read?
The Potency was “inactive”.

With `C[C@]12CCC(=O)C=C1CC[C@@H]1[C@@H]2C(=O)C[C@@]2(C)[C@H]1CC[C@]2(O)C(=O)CO` as the compound, how does the Potency read?
Its Potency is “inactive”.

For `O=C(c1ccccc1)c1ccc(O)cc1O`, which Potency is on record?
The Potency was “inactive”.

With `CN(C)CCN(Cc1cccs1)c1ccccn1` as the compound, how does the Potency read?
The Potency was “inactive”.

With `O=C(c1ccccc1)c1ccccc1O` as the compound, how does the Potency read?
The Potency was “inactive”.

For `O=C(/C=C/c1ccccc1)OCc1ccccc1`, which Potency is on record?
The Potency was “inactive”.

With `CCOC(=O)C(C#N)=C(c1ccccc1)c1ccccc1` as the compound, how does the Potency read?
The Potency was “inactive”.

With `C#C[C@]1(O)CC[C@H]2[C@@H]3CCC4=Cc5oncc5C[C@]4(C)[C@H]3CC[C@@]21C` as the compound, how does the Potency read?
The Potency was “inactive”.

Which Potency does the source give for `CC(C(=O)O)c1cccc(C(=O)c2ccccc2)c1` (stereo not given) here?
The Potency was “inactive”.

For `O=C1c2cccc(O)c2C(=O)c2c(O)cccc21`, which Potency is on record?
The Potency was “inactive”.

With `O=C1OC2(c3cc(Br)c(O)c(Br)c3Oc3c2cc(Br)c(O)c3Br)c2c(Cl)c(Cl)c(Cl)c(Cl)c21` as the compound, how does the Potency read?
Its Potency is 3.1 µM (active) and 14.9 µM (active).

With `CC(CCC(=O)O)(c1ccc(O)cc1)c1ccc(O)cc1` as the compound, how does the Potency read?
The Potency was “inactive”.

For `CCCCC(CC)COC(=O)c1ccc(N(C)C)cc1` (stereo not given), which Potency is on record?
The Potency was “inactive”.

For `Clc1nc(Cl)c(Cl)c(Cl)c1Cl`, which Potency is on record?
Its Potency is “inactive”.

For `CC(C)(C)NC(=O)[C@H]1CC[C@H]2[C@@H]3CC[C@H]4NC(=O)C=C[C@]4(C)[C@H]3CC[C@]12C`, which Potency is on record?
The Potency was “inactive”.

With `CC(C)Oc1ccc2c(=O)c(-c3ccccc3)coc2c1` as the compound, how does the Potency read?
Its Potency is “inactive”.

With `Cc1cccc(C(=O)O)c1` as the compound, how does the Potency read?
Its Potency is “inactive”.

Which Potency does the source give for `CCCCCCCCCCCO` here?
Its Potency is “inactive”.

For `CCCCC/C=C/C=C/C=O`, which Potency is on record?
Its Potency is “inactive”.

Which Potency does the source give for `COc1ccccc1/C=C/C=O` here?
Its Potency is “inactive”.

For `CC(C)=CCC/C(C)=C\CO`, which Potency is on record?
The Potency was “inactive”.

For `CCCCCCCCCC(=O)OC`, which Potency is on record?
The Potency was “inactive”.

For `O=C=Nc1ccc(Cc2ccc(N=C=O)cc2)cc1`, which Potency is on record?
The Potency was “inactive”.

For `O=CCCCC=O`, which Potency is on record?
The Potency was “inactive”.

With `Brc1cc(Oc2cc(Br)c(Br)c(Br)c2Br)c(Br)c(Br)c1Br` as the compound, how does the Potency read?
Its Potency is “inactive”.

Which Potency does the source give for `COc1cccc2c1C(=O)c1c(O)c3c(c(O)c1C2=O)C[C@@](O)(C(=O)CO)C[C@@H]3O[C@H]1C[C@H](N)[C@H](O)[C@H](C)O1` here?
Its Potency is “inactive and 21.3 µM (active)”.

For `Cc1cc2nc3c(=O)[nH]c(=O)nc-3n(C[C@H](O)[C@H](O)[C@H](O)CO)c2cc1C`, which Potency is on record?
Its Potency is 43.2 µM (active) and 40.5 µM (active) and 11.7 µM (active).

For `Cc1c(C(N)=O)cc([N+](=O)[O-])cc1[N+](=O)[O-]`, which Potency is on record?
Its Potency is “inactive”.

For `CCCc1c(OCCCCc2nn[nH]n2)ccc(C(C)=O)c1O`, which Potency is on record?
Its Potency is “inactive”.

With `O=Cc1ccccc1O` as the compound, how does the Potency read?
The Potency was “inactive”.

For `Nc1ncn([C@@H]2O[C@H](CO)[C@@H](O)[C@H]2O)c(=O)n1`, which Potency is on record?
Its Potency is “inactive”.

With `O=C(O)c1ccccc1Nc1cccc(C(F)(F)F)c1` as the compound, how does the Potency read?
Its Potency is “inactive”.

Which Potency does the source give for `Cc1ccc2c(n1)Oc1ccc(C(C)C(=O)OCC(=O)N(C)C)cc1C2` (stereo not given) here?
Its Potency is “inactive”.
